Source: PubChem
VDR inhibitor = blocks the human vitamin D receptor; VDR-SRC2-3 peptide fluorescence polarization, 2 h; Potency, µM, for the others: max response, negative = inhibition, hits mostly inhibitors; 400,000 tested, 0.93% active; note: potency is the fitted concentration of half-maximal effect; % is set by controls: 0 for no effect and ±100 for the full control effect
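The screen uses fluorescence polarization to detect compounds that interfere with recruitment of the SRC2-3 coactivator peptide to VDR; plates are read after 2 h at room temperature.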
PI5P4K alpha inh = blocks human PI5P4K alpha kinase activity; 330,000 tested, 1.2% active; PI5P4Kalpha enzyme, ADP-Glo luminescence, 60 min; hits give low values; P48426; max response, %; active = max response of -50% or lower; inconclusive = between -30% and -50%; inactive = -30% or higher; note: value at the top dose of about 77 µM; % is set by controls: 0 for no effect and ±100 for the full control effect
Target sequence (P48426 whole entry, looked up): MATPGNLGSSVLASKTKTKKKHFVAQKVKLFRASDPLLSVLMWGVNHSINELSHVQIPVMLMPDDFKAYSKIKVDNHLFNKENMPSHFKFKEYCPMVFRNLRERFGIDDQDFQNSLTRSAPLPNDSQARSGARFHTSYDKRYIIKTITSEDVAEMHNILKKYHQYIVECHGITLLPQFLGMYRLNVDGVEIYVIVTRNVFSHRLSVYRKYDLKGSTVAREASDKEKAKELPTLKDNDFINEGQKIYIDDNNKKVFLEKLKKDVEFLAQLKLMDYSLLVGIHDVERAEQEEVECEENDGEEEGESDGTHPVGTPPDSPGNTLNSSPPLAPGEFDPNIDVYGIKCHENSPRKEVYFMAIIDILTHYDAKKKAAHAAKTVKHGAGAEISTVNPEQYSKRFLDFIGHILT
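Controls without substrate or without enzyme flank wells where PI5P4Kalpha converts substrate using 5 microM ATP (final). Incubation lasts 60 minutes at room temperature; ADP formed is read by ADP-Glo luminescence.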
PLK1 PBD block = inhibitors of human PLK1 polo-box domain binding. P53350. Plk1 PBD binding of FITC phosphopeptide, fluorescence polarization. Potency, µM, for inactives: max response, negative = inhibition, usual class: inhibitors. 360,000 tested, 2.8% active; note: potency is the fitted concentration of half-maximal effect; series mostly up to about 57 µM; % is set by controls: 0 for no effect and ±100 for the full control effect; nearly all actives have a fitted effect of over 65% in size
FEN1 inhibitor = inhibitors of human flap endonuclease 1 | P39748 | Recombinant FEN1 flap cleavage, fluorescence, 15 min | Potency, µM (doses to about 114 µM), for the others: at the highest dose activity change, negative = inhibition, usual class: inhibitors | 390,000 tested, 0.35% active | AID 588795; note: potency is the fitted concentration of half-maximal effect; % is set by controls: 0 for no effect and ±100 for the full control effect; nearly all actives have a fitted effect of over 65% in size
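Potency values derive from four-parameter Hill fits of normalized qHTS data. The reaction used 10 nM FEN1 preincubated 15 min at room temperature with compound, then 50 nM DNA substrate, read at 0 and 15 min.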
WRN helicase inh = inhibitors of human WRN helicase; Q14191; WRN helicase unwinding, fluorescent forked duplex, kinetic; Potency, µM (series often up to 114 µM), inactives show top-dose activity change, negative = inhibition, hits mostly inhibitors; 360,000 tested, 0.46% active; AID 651768; note: potency is the fitted concentration of half-maximal effect; % is set by controls: 0 for no effect and ±100 for the full control effect; nearly all actives have a fitted effect of over 55% in size
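WRN at 20 nM final was preincubated with compound for 15 min at room temperature; reaction started with 100 nM forked duplex oligonucleotide carrying fluorophore and quencher plus 2 mM ATP (final). Unwinding followed kinetically by red fluorescence (ex 525/em 598 nm).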
TCR activator = activates T cell receptor signaling; primary human leukocytes, anti-CD3, IL-2 HTRF, 48 h; Potency, µM (doses to about 9.22 µM), for inactives: at the highest dose activation of IL-2 secretion, most hits filed as activators; 330,000 tested, under 10 active; note: % of control where 0% means no effect
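Activity was scored as IL-2 release from primary human leukocytes given only a TCR signal (a-CD3 beads) plus compound for 48 hr. Detection used a two-antibody HTRF format read at 665nm.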
Starred values were filed as active, the others as inactive; ? = inconclusive; / = no result given; ! = not confirmed by another sample; [ ] = dose if it differs, or a comment. The list is not random: actives were taken first. Their share in the collection is about 3.7%. Unless noted, calls come from the whole dose curve; as a rule, active = well fitted curve in the direction sought with a large enough effect; inconclusive = small, poorly fitted or top-dose-only effect, or another doubt; inactive = no such curve, though single readings can be large; an effect the other way counts as inactive or inconclusive.

SMILES	VDR inhibitor	PI5P4K alpha inh	PLK1 PBD block	FEN1 inhibitor	WRN helicase inh	TCR activator
O=C(NCc1ccccn1)c1nc(-c2cccs2)no1	-8.6%	0.2	26.7µM*	-8.6%	-4.0%	4.5%
CCc1cccc(-n2nnc(-c3nsc(NC(=O)c4cccs4)n3)c2C)c1	6.0%	/	/	1.4%	/	/
CCCC(=O)Nc1c(C)n[nH]c1C	-16.5%	-0.7	26.7µM*	-1.2%	-10.5%	-0.1%
C/C(=N\NC(=O)c1cc2ccccc2cc1O)c1cccs1	8.2%	-14.5	-12.7%	?	?	-6.3%
CC12CCC(c3c1nc1ccccc1[n+]3[O-])C2(C)C (centres undefined)	70.8µM*	-19.9	18.9µM*	3.2%	9.6%	0.4%[46.1 µM]
Cc1cccc(S(=O)(=O)C(C#N)c2nc3ccccc3nc2N2CCCC2)c1 (centres undefined)	3.6%	-17.0	29.9µM*!	-5.1%	-7.7%	0.0%
CCCCOc1ccc(Cc2c(COCC)[nH]c(=S)[nH]c2=O)cc1	7.1%	5.0	-29.0%	2.6%	8.3%[57.1 µM]	-4.4%
C=CCOc1c(Br)cc(/C=C2\SC(=Nc3ccccc3)NC2=O)cc1OC	-1.6%	-15.8	-3.8%	-2.3%	3.0%	-8.0%
CC(=O)c1ccc(-c2ccc(C(=O)Nc3nc(-c4ccccn4)cs3)o2)cc1	-17.8%	?	26.7µM*	-5.7%	-13.7%	7.8%
O=C(COc1cccc(F)c1)Nc1nc(-c2ccccn2)cs1	/	?	10.6µM*	/	3.7%	/
COCCNc1ncnc2ccc(-c3ccoc3)cc12	39.8µM*	/	/	/	/	/
O=C(CNC(=O)c1cccc(F)c1)N/N=C/c1ccc(O)c([N+](=O)[O-])c1	3.3%	-72.1*	2.4%	-7.6%	-16.2%	3.4%[46.1 µM]
COc1ccc(NC(=O)c2cc3ccccc3cc2O)cc1	44.7µM*	-2.6	29.9µM*	-12.4%	-19.1%	-20.8%
CC1(C)OC(=O)N(CC(=O)Nc2ccccc2)C1(C)O (centres undefined)	-13.3%	-3.4	26.7µM*	-7.8%	-3.9%	6.0%
COc1cccc2c1CCCC2CCCN1CCN(C2CCCCC2)CC1 (centres undefined)	5.8%	/	/	/	/	/
Cc1ccc2sc(NNC(=O)c3cc(=O)c4ccccc4o3)nc2c1C	7.94µM*	?	-16.5%	1.8%	-6.0%	-10.0%
CN(C)c1ccc(/C=C/c2ccnc3ccc(Br)cc23)cc1	/	/	/	-26.3%	/	/
Cc1ccc2c(c1)c1c(c(=O)n(Cc3ccccc3)c(=O)n1Cc1ccccc1F)n2C	4.0%	/	/	-8.2%	/	/
COc1ccc(C(=S)N2CCOCC2)cc1OC(=O)c1ccc([N+](=O)[O-])cc1	?	-19.6	16.8µM*	-3.8%	-11.0%	-0.3%
CCOc1cc(/C=C2\SC(=Nc3ccc(CC)cc3)NC2=O)ccc1OCC(=O)O	-6.9%	-90.5*	-23.6%	?	?	0.5%
Cc1cccc(C)c1NC(=O)CN(Cc1ccc(Br)cc1)S(=O)(=O)c1ccccc1	-6.5%	/	/	-14.1%	/	/
NC(=O)c1ccsc1NC(=O)COc1ccccc1	-17.5%	/	15µM*	-5.3%	?	-0.2%
S=C(c1ccc(N2CCOCC2)cc1)N1CCOCC1	?	/	26.7µM*	-9.7%	-0.4%	-58.6%
O=C1NC(=S)NC(=O)C1=Cc1ccccc1C(=O)O	?	-73.0*	23.8µM*	-2.3%	-19.5%	1.6%
Cc1ccc(NC(=O)c2ccc(NC(=O)N3CCSc4ncccc43)cc2)c(Cl)c1	12.7%	/	/	2.5%	/	/
COc1ccc(N=Cc2c(O)n(-c3cccc(C)n3)c(=O)c3ccccc23)cc1	-4.1%	-5.5	-5.9%	?	-27.6%	0.4%
CCOC(=O)CSc1nnc([C@H](Cc2ccccc2)NC(=O)OC(C)(C)C)o1	9.4%	/	2.5%	11.8%	-19.1%	5.3%
Cc1ccc([C@@H]2CC=C(C(=O)O)[C@H](c3ccc(Br)cc3)N2S(=O)(=O)c2ccccc2C)cc1	?	1.8	26.7µM*	-22.1%	-8.9%	0.3%
O=C1N=C(N2CCCCC2)S/C1=C/C1=Cc2ccccc2OC1	16.5%	-3.1	-9.7%	-8.6%	-0.6%	-8.1%
COc1ccc(-c2cnc3c(c2)CCC3(C#N)C#N)cc1	79.4µM*	1.3	-1.4%	7.4%	-5.2%	1.1%[46.1 µM]
